Consider 89 compounds from PubChem BioAssay AID602250 (The Scripps Research Institute Molecular Screening Center, 2012).

The structures appear in SMILES notation. Screen size: about 360,000 compounds; about 2,200 (0.61%) were called active.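 Rule for the calls: active = inhibition above a per-plate cutoff, the plate's mean sample inhibition plus 3 SD (cut at about 24% in these data); inactive = the rest.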 This excerpt belongs to a sample that is enriched for actives.

The nature of this assay: nonselective inhibitors of ATP calcium response in CHO-K1, primary screen, counter-screen for M1 antagonist project, cell-based, Fluo-8 calcium fluorescence, full deck, 1536-well (AID 602250).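 Note: 0% = DMSO plus EC80 ATP and 100% = DMSO alone without ATP.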 The conditions noted are these: CHO-K1 parental, ATP-induced calcium, Fluo-8 fluorescence; at 3 µM; hits give high values. In general terms: A counterscreen serves to expose hits that act by an unwanted route or on another target.
On to `O=C1OC(c2ccc(Cl)cc2)=N/C1=C\c1cccnc1`, for which the inhibition (commonly the drop in the measured response relative to a control, in per cent) is 32.7% (active).

Regarding `COc1ccc2c(c1)C=CC1(O2)N(CCO)c2ccccc2C1(C)C` (centres undefined), the inhibition is -4.71% (inactive).

On to `Fc1ccccc1CNC(=S)Nc1ccc(Cl)cc1`, for which the inhibition is 7.2% (inactive).

For `N#Cc1c(NCCO)ccc([N+](=O)[O-])c1NCCO`, the inhibition was -7.72% (inactive).

For `CCN1/C(=C\c2ccc3ccccc3[n+]2CC)Sc2cc(C)ccc21`, the inhibition was 47.2% (active).

Consider `Cc1ccsc1C(=O)NCCc1ccco1`, for which the inhibition was -8.62% (inactive).

Turning to `CCSc1nsc(NC(=O)Nc2cccc(C(C)=O)c2)n1`, the inhibition was 30.8% (active).

Turning to `COc1ccccc1-n1c(C)nc2cc(C(=O)NCc3ccc4c(c3)OCO4)ccc21`, the inhibition is -1.86% (inactive).

For the compound `O=S(=O)(NC1CCCCC1N1CCC(O)CC1)c1ccc(Cl)cc1` (centres undefined), the inhibition is -4.04% (inactive).

For the compound `O=C(N/N=C/c1ccc(OCC2COCCO2)cc1)c1ccc(Br)cc1` (centres undefined), the inhibition is -8.18% (inactive).

With `O=C1C(C=NCC2CCCO2)=C(O)c2ccccc21` (centres undefined), the inhibition is -5.68% (inactive).

Turning to `CCn1c(=S)[nH]c2cc(S(=O)(=O)N3CCOCC3)ccc21`, the inhibition is -3.41% (inactive).

`Cc1scc(C(=O)NNC(=S)NCc2ccccc2)c1C`: the inhibition is -15.3% (inactive).

Turning to `O=C(N[C@H]1C/C=C\C(c2ccc(F)cc2)N(Cc2ccccc2)C(=O)C1)OCC1c2ccccc2-c2ccccc21` (some centres undefined), the inhibition was -13% (inactive).

Consider `O=C(NCC(=O)N1CCC2(CC1)NCCc1[nH]cnc12)c1ccc(Br)cc1`, for which the inhibition was -11.4% (inactive).

For the compound `Cc1c(Cl)cccc1NC(=O)Nc1ccc(C(=O)N2CCCC2)cc1`, the inhibition is -18.4% (inactive).

Consider `Cc1ccc(S(=O)(=O)c2c[nH]c3ccc(Cl)cc3c2=O)cc1`, for which the inhibition is 0.53% (inactive).

Regarding `COC(=O)C1=C(N)Oc2cc(C)oc(=O)c2C1c1cccnc1` (centres undefined), the inhibition was -3.67% (inactive).

Regarding `CN(C)c1ccc(CSc2ccccc2)cc1`, the inhibition was -21.6% (inactive).

As to `C#Cc1ccc([C@@H]2C=C(C(=O)O)O[C@H](OCCCCO)C2)cc1`, the inhibition was -9.51% (inactive).

In the case of `CC1=C2C(=O)OC(c3ccoc3)C2(C)CCC1` (centres undefined), the inhibition was -12.4% (inactive).

In the case of `O=C(NN1C(=O)C2CCCCC2C1=O)c1ccco1` (centres undefined), the inhibition is -4.97% (inactive).

Turning to `O=C(NCc1ccccc1)[C@@H]1CSC2c3ccccc3C(=O)N21` (some centres undefined), the inhibition is -4.7% (inactive).

For the compound `O=C(Nc1ccc2ccccc2c1)Nc1ccc2snnc2c1`, the inhibition is 32.6% (active).

In the case of `CN(CC(=O)Nc1cccc(F)c1)C(=O)C1=COCCO1`, the inhibition is 9.82% (inactive).

With `CN(C)S(=O)(=O)c1cccc(NC(=O)COC(=O)C2(c3ccccc3F)CCCC2)c1`, the inhibition is 0.69% (inactive).

Consider `CCc1ccccc1N(CC(=O)NCC1CCCO1)C(=O)CCC(=O)Nc1nccs1` (centres undefined), for which the inhibition is -0.55% (inactive).

For `CCCCN(C)C(=O)c1ccc2c(c1)N(CC)C(=O)c1ccccc1S2(=O)=O`, the inhibition is 18% (inactive).

With `CCC(=O)N1c2ccc(S(=O)(=O)NCc3ccco3)cc2CC1C` (centres undefined), the inhibition is -18.4% (inactive).

Consider `O=C(/C=C(O)/C=C/c1ccc(O)cc1)/C=C/c1ccc(O)cc1`, for which the inhibition is 31.8% (active).

As to `Cc1ccc(Sc2cc(N3CCOCC3)nc(-c3ccccc3)n2)cc1`, the inhibition was -3.23% (inactive).

As to `O=C(O)CCCCc1nc2ccccc2s1`, the inhibition was 33.5% (active).

For the compound `COCCCN(C(=O)Cn1ncc2c(=O)oc3ccc(C)cc3c21)C(C)c1ccncc1` (centres undefined), the inhibition is -9.26% (inactive).

For the compound `N/C(=N\OC(=O)Cc1ccccc1[N+](=O)[O-])c1ccc(Br)cc1`, the inhibition was -3.46% (inactive).

As for `O=C(N/N=C/c1ccc(OC(=O)c2ccccc2Cl)cc1)c1ccc(O)cc1`, the inhibition was 24.1% (active).

As for `CCC(C)CN1CCC(CO)(Cc2ccccc2Cl)CC1` (centres undefined), the inhibition is -1.43% (inactive).

`CC(=O)Nc1cccc(/C(C)=N/NC(=O)c2c(-c3ccccc3Cl)noc2C)c1`: the inhibition is 10.5% (inactive).

For `CN(Cc1cnccn1)C(=O)c1cc(COc2cccc(C(F)(F)F)c2)on1`, the inhibition was -4.38% (inactive).

On to `Cc1ccccc1C1=NC(C(F)(F)F)(C(F)(F)F)c2c(n(-c3ccc(F)cc3)c(=O)[nH]c2=O)N1`, for which the inhibition is -9.81% (inactive).

As for `COc1cc(C(=O)NCc2cc3cc(Cl)ccc3n2C)cc(OC)c1OC`, the inhibition is -7.3% (inactive).

For the compound `O=C(NCCN1CCOCC1)[C@H](Cc1ccccc1)N1C(=O)c2ccccc2C1=O`, the inhibition is -4.92% (inactive).

Consider `COc1ccc(CNC(=O)COC(=O)C(CCSC)N2C(=O)c3ccccc3C2=O)cc1` (centres undefined), for which the inhibition was -6.61% (inactive).

On to `COc1ccc(NC(=O)C(NC(C)=O)C(=O)NCc2ccccc2Cl)cc1` (centres undefined), for which the inhibition was 1.86% (inactive).

In the case of `CN(c1ccccc1)S(=O)(=O)c1ccc(Cl)c(C(=O)OCC(N)=O)c1`, the inhibition is 4.64% (inactive).

For `CCN(CC)CCn1c2c(c(SCC(=O)Nc3ccc(C(C)C)cc3)nc1=O)CCC2`, the inhibition is -0.47% (inactive).

For the compound `COc1ccc(N2CCN(C(=S)Nc3ccc(S(N)(=O)=O)cc3)CC2)cc1`, the inhibition is -21.9% (inactive).

Take `CCC(=O)N1Cc2cc(C(=O)NCc3cccc(F)c3)nc(-c3cccc(C4=CCCC4)c3)c2[C@H]1CCO`: the inhibition was -1.18% (inactive).

Regarding `COc1ccc(C2(CNC(=O)Cc3ccc(OC)c(OC)c3)CCCC2)cc1`, the inhibition is 0.54% (inactive).

Consider `CC1=CC2=NC(=O)CC(C)(C(=O)N(CC(=O)NC(C)(C)C)Cc3ccccc3)N2C=C1` (centres undefined), for which the inhibition is -17.9% (inactive).

For `CCCCN(C(=O)c1ccc(OC(F)(F)F)cc1)c1c(N)n(CCC)c(=O)[nH]c1=O`, the inhibition is -6.23% (inactive).

For `CCOC(=O)COc1cc(OCC(=O)OCC)c2c(=O)cc(-c3ccccc3)oc2c1`, the inhibition was -13.4% (inactive).

Regarding `OC(CN=c1sc2ccccc2n1CC(O)COc1ccccc1)COc1ccccc1` (centres undefined), the inhibition was 62.5% (active).

`CCC(NC(=O)C1CCCC1)c1ccc(C)cc1` (centres undefined): the inhibition was -8.16% (inactive).

In the case of `Cc1sc(NC(=O)C2=COCCO2)c(C#N)c1C`, the inhibition is -16.8% (inactive).

As to `N#Cc1cc([N+](=O)[O-])ccc1NCC1CCCO1` (centres undefined), the inhibition was -8.37% (inactive).

For the compound `CC(C)(C)C(=O)Nc1ccc(C(=O)N/N=C/c2ccccc2OC(=O)c2ccc(Cl)cc2Cl)cc1`, the inhibition was 13.2% (inactive).

On to `O=C(c1ccc(S(=O)(=O)NCc2ccco2)cc1)N1CCN(c2ccccc2)CC1`, for which the inhibition is -11.5% (inactive).

`COc1ccc(CC(=O)NC2CCSc3ccccc32)cc1OC` (centres undefined): the inhibition was -0.56% (inactive).

Consider `CCCOCC(O)CC(CC)C(=O)NNC(=S)Nc1ccccc1` (centres undefined), for which the inhibition is 1.16% (inactive).

Consider `CCCCn1nnnc1C(c1cccc(OC)c1OC)N1CCN(C/C=C/c2ccccc2)CC1` (centres undefined), for which the inhibition is -19.7% (inactive).

`Cc1cc(C)c2oc(C(=O)Nc3ccc(S(=O)(=O)Nc4nccc(C)n4)cc3)cc(=O)c2c1`: the inhibition is -10.7% (inactive).

In the case of `C#CCNC(=O)C[C@@H]1C[C@@]2(C(=O)OCC)CCCC=C2N(Cc2ccco2)C1=O`, the inhibition was -0.85% (inactive).

Consider `O=C1c2ccccc2C(=O)N1CC1c2ccccc2CCN1S(=O)(=O)c1ccccc1` (centres undefined), for which the inhibition is -4.18% (inactive).

As to `COc1ccc(N2CCN(C(=O)CNC(=O)c3ccc(C(C)(C)C)cc3)CC2)cc1`, the inhibition is 9.5% (inactive).

Consider `Cc1ccc(NC(=O)CN(C)CC(=O)Nc2cccc(F)c2)cc1[N+](=O)[O-]`, for which the inhibition was 26.1% (active).

For the compound `Nc1ccccc1C(=O)NC1CCCCNC1=O` (centres undefined), the inhibition was -4.31% (inactive).

For the compound `CCc1cc(C(c2ccccc2OC)N2CCOCC2)c(NC(=O)c2ccccc2)s1` (centres undefined), the inhibition is 24.8% (active).

Take `Cc1nn(Cc2ccc(Cl)c(Cl)c2)c(C)c1NC(=O)c1cc(C2CC2)on1`: the inhibition was -3.24% (inactive).

Regarding `Cc1nn(Cc2ccc(F)cc2)c(C)c1NC(=O)c1noc2c1CCc1ccccc1-2`, the inhibition is 24.5% (active).

Consider `N#Cc1c(N2CCCCC2)nc(N)c2c(N)nc(SCC(=O)O)cc12`, for which the inhibition is -8.03% (inactive).

In the case of `COc1ccc(C(=O)OCC(=O)Nc2cccc(C(C)=O)c2)cc1OC`, the inhibition is -4.37% (inactive).

`CCCCCCCCn1c2c(c(=N)c3c1CCC3)CCCC2`: the inhibition is 32.5% (active).

For `FC(F)(F)Oc1ccc(NC(=S)NCc2ccccc2)cc1`, the inhibition is 26.5% (active).

For the compound `CCCCNC(=O)CSc1nc2ccc(NC(=O)CSc3nnc(N)s3)cc2s1`, the inhibition is -6.75% (inactive).

Take `COc1cc(Nc2nc3ccc(Cl)cc3n3cnnc23)cc(OC)c1OC`: the inhibition was 28.9% (active).

`c1ccc(C(=NNc2nc3ccccc3s2)c2ccccn2)cc1`: the inhibition was 35.5% (active).

Take `CCc1ccc2oc(=O)cc(CN3CCCCC3C)c2c1` (centres undefined): the inhibition was -11.8% (inactive).

With `COCC(C)NC(=O)c1ccc(-n2nc(C(F)(F)F)cc2-c2cccs2)cc1` (centres undefined), the inhibition was -4.35% (inactive).

`O=C(c1ccccc1F)N(Cc1ccccc1)Cc1ccccc1`: the inhibition is -7.64% (inactive).

`COc1ccc(O)c(C=Nc2cc(C)on2)c1`: the inhibition was -9.65% (inactive).

Consider `CCOC(=O)C1=CCC(c2ccc(F)cc2)N(S(=O)(=O)c2ccc(C)cc2)C1` (centres undefined), for which the inhibition was 31.3% (active).

On to `O=C(CNS(=O)(=O)c1ccccc1)NCC(=O)OCc1ccccc1F`, for which the inhibition is -0.17% (inactive).

Regarding `O=C(CN1C(=O)NC2(CCCC2)C1=O)NCC1CCCO1` (centres undefined), the inhibition is -10.5% (inactive).

As for `Cc1ccccc1CSCCNC(=O)c1ccc(N(C)S(=O)(=O)c2ccccc2)cc1`, the inhibition is -7.28% (inactive).

Take `CCOC(=O)[C@H]1[C@H]2COc3ccc(Br)cc3[C@@H]2N2C(=O)CN(C)C(=O)[C@@]12C`: the inhibition is -3.65% (inactive).

With `CC(C)Oc1ccc(CC(=O)NNC(=S)Nc2ccc(Br)cc2)cc1`, the inhibition was -8.93% (inactive).

As to `CCC1(C(=O)c2ccccc2)C(c2cccc([N+](=O)[O-])c2)C1(C(=O)OC)C(=O)OC` (centres undefined), the inhibition was -5.15% (inactive).

For `Oc1cc2c(cc1O)CN(C(=S)NCCc1ccc(Cl)cc1)CCC2`, the inhibition is 1.38% (inactive).

As for `O=C(CN1CCN(S(=O)(=O)c2ccc3ccccc3c2)CC1)NC(=O)NC1CCCCC1`, the inhibition was -2.87% (inactive).
